Data on 40 sequences can be found in the OligoGym collection.
Further: reference of the scale not given here.

The first test deals with FPGS. Kind of test: pooled miR-30 sensor sort-seq; sequence = guide strand. Particulars: shRNA.
Sequence TTCAGGTTGGAGCACAGTGAAG yielded a sensor-assay potency score (higher = more potent) of -1.98.
The same measure, in the same setting: under TTCACCTGCTCCAGGTAGCCGG stands -1.54; under TTCTGTTGGTCTGCGTTGCCTG, -0.416; under TAGCATTGAAGAGCAAGACTCG, -0.404.
Same read-out and setting: in the case of ATACATTCCGTGAAGGCACAGG it was 0.476; in that of TTCCGTGAAGGCACAGGTGGAG, 0.0376; in that of TGAAGTTCTGTTGGTCTGCGTT, -0.752.
On the same count and under the same terms, in the case of TCCTTGGTCTCCTCCAGCCGGT it was -1.92; in that of TCGGAGGATACATTCCGTGAAG, -1.5; in that of TATAGAGGACATGAGATCTGCT, 0.932.
Sequence TCTGTTGGTCTGCGTTGCCTGT returned a sensor-assay potency score (higher = more potent) of -0.767.
In turn, TCTTCGTCCAGGTGGTTCCAGT displayed a sensor-assay potency score (higher = more potent) of -0.895.
Still for that read-out and setting: in the case of TTGGTGAAGAGCTCAGGACTGA it was -0.348; in that of TGCCTGTGGATGACACCTCTGT, -0.547; in that of TCACTGTGAAGTTCTGTTGGTC, 0.188.
On the same count and under the same terms, under TTGATGCGGATCCGCTCCCGAA stands -1.62; under TTGCCTGTGGATGACACCTCTG, -0.989.
Still for that read-out and setting: under TTCCTGATGATGTTGGTGCAGT stands -0.727; under TGAAGAGCAAGACTCGAACCTC, -0.155.
In the case of ATTGATGCGGATCCGCTCCCGA, the sensor-assay potency score (higher = more potent) was -1.01.
On the same count and under the same terms, under TTGGTCTGCGTTGCCTGTGGAT stands -1.06; under TTCTCTTGGAGGAAGACGTGGA, 0.047; under TAGAGGACATGAGATCTGCTGG, -0.333.

Another test concerns the target FPGT-TNNI3K. The description is as above. The following applies: shRNA.
For the sequence TTTTATTTCTGCATCGTCCTTT, the sensor-assay potency score (higher = more potent) is 0.923.
With TTTGACTAGGTCAATGCTCTTG, the sensor-assay potency score (higher = more potent) was -0.0852.
Same read-out and setting: in the case of TTCTTTTTCCTTGATCTGCAGG it was -0.729; in that of TTGACTAGGTCAATGCTCTTGC, 0.745.
Still for that read-out and setting: in the case of TTACATTTACATCAGCACCAAA it was -1.01; in that of TTAATTTAGACTGCAAATCAAG, -1.11.
Still for that read-out and setting: under TTGAGCATTCACATCTGCTTTG stands -0.576.
TTTATTTCTGCATCGTCCTTTA gave a sensor-assay potency score (higher = more potent) of -0.351.
For the sequence TAACATATGATTCACTGACTTT, the sensor-assay potency score (higher = more potent) is -0.697.
On the same count and under the same terms, under TATCTTGAGCATTCACATCTGC stands 0.666.

The target of the next test is FRMD4B. The test is described as above. The following applies: shRNA.
For TTTCTTTGCAGCTTCCACCAGC, the sensor-assay potency score (higher = more potent) was -0.481.
Still for that read-out and setting: under TAGAAGTTTGGGCTGAACCAGC stands -0.701; under TATTAGAAAATTACTCTCCAGT, 0.00309.
Take TTCCATTGGAATAACTTCCGAG: the sensor-assay potency score (higher = more potent) turned out to be 0.389.
Same read-out and setting: under TTGCTCTTCACTAACTTCTGAG stands -0.0574.
Sequence TTGAAGTAGAAACATTCTGTTT displayed a sensor-assay potency score (higher = more potent) of -1.02.
Sequence TTTGCTTTGCTTCCGGTCCAAG showed a sensor-assay potency score (higher = more potent) of -1.02.
